# Results published in ChEMBL document CHEMBL3988442, “University of Dundee, Small-Polar-MMV Screening Library” (2021).
# Among all 48,000 compounds or so, about 13,000 (27%) showed an effect of 50% or more. The list shows a part of the results.
# Tested on: Wolbachia pipientis
# Assay: Anti-Wolbachia Cell-Based Screen
# Assay type: functional
# Parameters: scale not given: in the data most compounds retested in dose-response had high values
# Settings: 5 µM
row,Structure (SMILES),Percent Effect
1,CCc1cc(N2CCC(n3cc(C(=O)NC4CC4)nn3)CC2)ncn1,-11.68%
2,NCC(c1ccc(Cl)cc1)N1CCc2sccc2C1 (stereo not drawn),85.2%
3,Cn1cc(NC(=O)c2cccc(Cl)c2)c(=O)n(C)c1=O,-1.289%
4,c1ncn(CC2CCCN(Cc3nc(C4CC4)no3)C2)n1 (stereo not drawn),-1.701%
5,CCn1ncc(-c2nc3c[nH]n(CC)c-3n2)c1C,-16.08%
6,O=C(NCc1csc(Br)c1)Nc1cn[nH]c1,91.45%
7,COc1nn(C)c2c1CCCN(C(=O)c1cnccn1)C2,102.6%
8,CN1[C@H](Cn2cncn2)C[C@@H]2CN(Cc3ccsc3)CC[C@@H]21.O=C(O)C(F)(F)F.O=C(O)C(F)(F)F,-21.59%
9,c1csc(CN2CC[C@H]3O[C@@H](COCC4CC4)CC[C@H]32)c1,-24.01%
10,CN(C)[C@@H]1CCN(c2ncc(F)cn2)[C@H]1Cc1ccncc1.O=C(O)C(F)(F)F.O=C(O)C(F)(F)F,2.593%
11,Cc1ncc(C(=O)NCCNc2ccncc2)s1,106.3%
12,Cc1nnc(CN(C)CCc2nc(-c3cccc(Cl)c3)no2)n1C,-15.48%
13,Cc1ccc(CN2CCn3c(CN4CCN(C)CC4)cnc3C2C)s1.O=C(O)C(F)(F)F.O=C(O)C(F)(F)F.O=C(O)C(F)(F)F (stereo not drawn),98.84%
14,Cc1oncc1C(=O)N1CC[C@H]2[C@H](CO[C@@H]2CNS(C)(=O)=O)C1,-5.011%
15,Cc1cc(C2CCCN(C(=O)CCc3cscn3)C2)n[nH]1 (stereo not drawn),93.55%
16,CC(=O)N1CCc2ncc(CNC(=O)C3CCC3)n2CC1,106.1%
17,COCCNc1ncc(-c2onc(C)c2C)c(-c2ccco2)n1,94.53%
18,COC[C@@]12CC[C@@H](N3CCOCC3)C[C@H]1CCN(c1nc(CO)cs1)C2,-10.66%
19,CN(C)Cc1n[nH]c2c1CCN(Cc1cccs1)C2.O=C(O)C(F)(F)F.O=C(O)C(F)(F)F,-7.744%
20,Cc1noc(C)c1CC(=O)N1CCCC(c2noc(C(C)C)n2)C1 (stereo not drawn),-25.9%
21,CC(C)c1nccn1C(C)C(=O)N1CCN(c2ccccc2Cl)CC1 (stereo not drawn),-35.17%
22,O=C(NCCC1=CCCCC1)c1ccc(-n2cccc2)nc1,122.4%
23,Cc1cc(-c2nn(C)c(Cl)c2CN2CCCCC(N)C2)no1 (stereo not drawn),-8.809%
24,Cc1nc[nH]c1CN(Cc1ccccc1)C1CC(C)(C)NC(C)(C)C1.O=C(O)CC(O)(CC(=O)O)C(=O)O,106.8%
25,N#CC1CCCN(c2nc(-c3ccccc3)nc3c2CCNCC3)C1 (stereo not drawn),6.584%

row,Structure (SMILES),Percent Effect
1,Cc1ccsc1CN(c1nc(CCN)nc2ccccc12)C1CC1,-10.53%
2,Cc1c(C(=O)NC2(C#N)CCCC2)nnn1-c1ccccc1Cl,-3.476%
3,O=C(c1c[nH]c(=O)[nH]1)N1CCc2ccccc21,14.35%
4,O=C1N(CCCc2ccccc2)CCCC1(O)CN1CCC(CO)CC1 (stereo not drawn),-7.352%
5,Cc1cc(C(=O)Cn2cnnc2[S+](C)[O-])cc(C)c1F (stereo not drawn),2.039%
6,Cc1cc(CNc2ccc3nc(C)sc3c2)no1,5.343%
7,COc1cccc(CCC(=O)N2CCCCC2Cn2cccn2)c1 (stereo not drawn),-6.08%
8,CCOC[C@@H]1CC[C@H]2[C@H](CCN2C(=O)c2cnccn2)O1,112.7%
9,CC(C)n1nccc1NC(=O)NCCc1nc2ccc(F)cc2n1C,-24.15%
10,CC(NC(=O)N1CCCN(Cc2cccs2)CC1)c1cccnc1 (stereo not drawn),-8.61%
11,COc1c(CNCc2ccc(Cn3cccn3)cc2)c(C)nn1C,-21.67%
12,OC(CN1CCN(CC2CC2)CC1)c1ccc(Br)cc1 (stereo not drawn),16.18%
13,O=S1(=O)CCC(S(=O)(=O)c2cccc(S(=O)(=O)N3CCCCCC3)c2)C1 (stereo not drawn),99.56%
14,CCCS(=O)(=O)N1CCC(NCc2c(C)nn(C)c2OC)CC1,-2.561%
15,Cc1nc(CC(=O)N2CCOC(c3nc(C(C)(C)C)n[nH]3)C2)cs1 (stereo not drawn),-6.24%
16,Cc1cc(O)cc(=O)n1CCCC(=O)Nc1n[nH]c2ccccc12,106.8%
17,Cc1ccc(C(=O)N2C[C@@H]3CN(c4ncccn4)C[C@@H]3C2)cn1,1.13%
18,CCc1ccc(C(=O)N2CCN(Cc3ccc(F)cc3)CC2)s1,-10.91%
19,CCN(Cc1noc(C2CC2)n1)C(=O)c1onc2ccccc12,98.35%
20,Cc1cc(NC(=O)CCCn2ccnc2C)nc(C(C)C)n1,-7.681%
21,CNS(=O)(=O)Cc1cccc(CNc2ccc(C#N)cn2)c1,5.411%
22,O=C(CCn1ccc2ccccc21)N1CCN(Cc2cccnc2)CC1,-2.767%
23,Cc1cc(C)n(CC2CN(CC(=O)N3CCNC3=O)CCO2)n1 (stereo not drawn),88.91%
24,Cc1nc(CN2CCCC(Nc3ncnc4c3CCC4)C2)no1 (stereo not drawn),-2.2%
25,Cc1nnc([C@@H]2C[C@H]3CN(C(=O)c4sccc4C)C[C@H]3O2)[nH]1,-0.8336%

row,Structure (SMILES),Percent Effect
1,CS(=O)(=O)N1CCN(C(=O)c2ccco2)[C@H]2CS(=O)(=O)C[C@H]21,-4.132%
2,COc1cccc(-c2ncc(CN3CC[C@H]4CC[C@@H](C3)N4)s2)c1,-2.167%
3,Cc1cnc(CNC(=O)[C@@]23CCO[C@@H]2CCN(c2ncccn2)C3)cn1,105.8%
4,NC(=O)C(NC1CCN(CC2CCCCC2)CC1)c1ccc(F)cc1 (stereo not drawn),3.018%
5,CO[C@@H]1CC[C@@H](N(C)C(=O)COc2ccc(F)cc2)[C@H]1O,-1.969%
6,CC(C)c1nn(C)c(N2CCOCC2)c1CNCC(=O)N(C)C,-5.66%
7,CN(CCSc1ccccc1)C(=O)c1cn2c(n1)CNCC2,-0.3479%
8,O=C(NC1CCCN(CCCc2ccccc2)C1)C1=CCCCC1 (stereo not drawn),81.9%
9,CC(C(N)=O)N(C)CCCc1cc(-c2ccc(F)cc2)n(C)n1 (stereo not drawn),117.2%
10,CC(C)CNC(=O)c1ccc2nnc(C3CCN(S(C)(=O)=O)C3)n2c1 (stereo not drawn),-4.952%
11,CC(C)[C@H](N)CC(=O)Nc1nc(-c2cnc(N3CCOCC3)nc2)cs1.Cl,116.3%
12,CC(C)N1CCC(N2CCOC3(CCCC3)C2)C1=O (stereo not drawn),10.32%
13,Fc1ccc2c(c1)C1(CCNCC1)CC2OCC1CC1 (stereo not drawn),-8.217%
14,CSc1ccc(S(=O)(=O)NC2CNC(=O)C2)cc1 (stereo not drawn),-0.4933%
15,Cl.O=C(O)CC1CN(Cc2ccccc2)CCO1 (stereo not drawn),-7.682%
16,Cc1csc(C(Cc2ccsc2)NC(=O)Cn2cccnc2=O)n1 (stereo not drawn),109.1%
17,COCC(=O)N1CCCC(C(=O)N(C)CCCc2cnn(C)c2)C1 (stereo not drawn),14.99%
18,CC(C)c1noc(CN(C)C(=O)c2ncn[nH]2)n1,4.654%
19,O=C(c1ccco1)N(CC(F)(F)F)C1CCOCC1,-3.164%
20,CCOCc1nc2c(c(N(C)Cc3ccsc3)n1)CCNCC2,-15.95%
21,CCOC(=O)C1CN(S(=O)(=O)C2CC2)Cc2ncn(CC)c21 (stereo not drawn),-2.058%
22,CCCc1noc(CN2CCC(N(C)Cc3nnc(C4CC4)o3)C2)n1 (stereo not drawn),109.8%
23,COc1cccc(NC(=O)NC(C)(C)c2noc(C)n2)c1,-4.672%
24,Cc1ccc(CN2CCCC3(CCN(Cc4ccc(C)o4)C3)C2)o1 (stereo not drawn),14.2%
25,Cc1cc(C(=O)N2CCNC(=O)C2)c(C)n1Cc1ccccn1,-1.908%

row,Structure (SMILES),Percent Effect
1,O=C(CN(Cc1cccnc1)CC1CCCO1)Nc1ccc(F)cc1 (stereo not drawn),-1.761%
2,OC1(c2cn(CC3CCN(C4CCSC4)CC3)nn2)CCCC1 (stereo not drawn),-24.22%
3,COCC(=O)N1C[C@H](N(C)Cc2cncnc2)[C@H]2OCCC[C@H]21,102.5%
4,COc1cccc2c1OCC(C(=O)NCCc1nnc(N)s1)C2 (stereo not drawn),12.39%
5,CCC(NCc1cc[nH]n1)c1nc(C(F)(F)F)cs1 (stereo not drawn),-5.752%
6,CC1CCCN(C(=O)c2cn(-c3ccc(C(F)(F)F)cn3)nn2)C1 (stereo not drawn),-4.176%
7,COc1ccc(NC(=O)CSc2nc(C)cc(C)n2)cn1,9.531%
8,Cc1occc1C(=O)N1CCC(C(O)c2ccc(Cl)cc2)CC1 (stereo not drawn),-7.182%
9,Cc1cncc(C2CCCN(Cc3ccncc3)C2)n1 (stereo not drawn),93.31%
10,COc1ccccc1C(=O)Nc1c(F)c(C(=O)N2CCCC2)nn1C,113.5%
11,O=C(NCc1cccs1)NCC1(O)CCc2ccccc2C1 (stereo not drawn),-8.141%
12,CCS(=O)(=O)N1CCC2(CC(=O)N(c3cnn(C)c3)C2)C1 (stereo not drawn),-4.174%
13,COC(=O)c1cccn1C1CCN(C(=O)c2cc(F)ccc2C)CC1,95.76%
14,Cc1cnn(CC2CCCN2C(=O)c2cn(C)c3ccccc23)c1 (stereo not drawn),141.3%
15,Cc1nc[nH]c1CN1CCCC(CNC(=O)c2ccncn2)C1 (stereo not drawn),-3.697%
16,O=C(O)CC[C@@H]1CN(c2ccncc2)CC[C@@H]1N1CCOCC1,-3.387%
17,CCc1nc(Cn2nc(COC)oc2=O)cs1,8.463%
18,OCC1CCN(c2ccc(NCc3ccsc3)nc2)CC1,-9.25%
19,CCS(=O)(=O)NCCNc1c(C#N)cnc2c(C)cc(F)cc12,-8.935%
20,CCOc1cccc(CNCc2ccc(NC(=O)NC(C)C)cc2)c1,132%
21,CS(=O)(=O)N1CCN(Cc2cccs2)CC(C(N)=O)C1 (stereo not drawn),99.35%
22,COc1ccc2c(c1)CC(NC(=O)NCc1cccs1)CO2 (stereo not drawn),-5.09%
23,COc1ccc(N2CCCC3(C2)CN(c2ncccn2)CCO3)cc1 (stereo not drawn),2.929%
